PubChem BioAssay

Assay: small-molecule microarray binders of probe aNog, primary screen, biochemical, biotinylated probe, 635/667 nm fluorescence (AID 1115);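 further: probe is biotinylated aNog protein used at 0.15 µg/mL for 1 h at 4 C; z-score combines 667 nm fluorescence of each spot with its signal to noise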
Conditions: higher = more signal

Row | SMILES | composite z-score
1 | [N-]=[N+]=Nc1ccccc1C[C@]1(C(=O)NCCN2CCOCC2)N=C(c2ccc(OCCCO)cc2)O[C@H]1c1ccccc1 | -0.465
2 | CCOC(=O)C[C@H]1[C@H](OC(=O)c2ccc(-c3ccccc3)cc2)[C@@H](NC(=O)c2ccc3ccccc3c2)c2cc(OCCCO)ccc2N1C(=O)Cc1ccc(OC)cc1 | -0.0209
3 | CC(C)(C)OC(=O)CC[C@@]1(C(=O)O)N=C(c2ccc(OCCCO)cc2)O[C@@H]1c1ccccc1N=[N+]=[N-] | 0.58
4 | O=C1C[C@]2(c3ccc([N+](=O)[O-])cc3)C(=O)N(CC(F)(F)F)c3cc(CO)ccc3[C@H]2N1CC12CC3CC(CC(C3)C1)C2 | -0.364
5 | O=C1OCCC=C[C@H]2OC34C=CCN(c5ccc6ccccc6c5)C(=O)[C@H]3N(CCCCCO)C(=O)[C@@H]4C12 (stereo not given in full) | 0.438
6 | Cc1cc(C)c(C(O)C2C=CC3C(=O)N(c4ccccc4)C(=O)C3N2Nc2ccc(C#N)cc2)c(C)c1 (stereo not given) | 1.97
7 | C=C[C@@H](COC(C)=O)N(Cc1ccccc1[N+](=O)[O-])S(=O)(=O)c1ccc(Br)cc1 | -0.56
8 | COCCOC(=O)N1C(=O)[C@@]2(c3cc(C#Cc4ccc(OC)cc4)ccc31)[C@H](C(=O)N1CCN(c3ncccn3)CC1)[C@H]1C(=O)O[C@H](c3ccccc3)[C@H](c3ccccc3)N1[C@@H]2c1ccc(O)cc1 | -0.366
9 | CCOC(=O)C[C@H]1[C@H](OC(=O)c2ccc(-c3ccccc3)cc2)[C@@H](NC(=O)c2ccc(-c3ccccc3)cc2)c2cc(OCCCO)ccc2N1C(=O)Cc1ccc(OC)cc1 | -0.456
10 | COC(=O)[C@@]1(Cc2ccccc2)[C@H]2c3cc(C(=O)N4CCCC4)n(C)c3C[C@H]2CN1C(=O)c1ccccc1 | 0.268
